The values that follow come from article PMC7862700, “An all-to-all approach to the identification of sequence-specific readers for epigenetic DNA modifications on cytosine”.

What all share (assay): DAPPL (digital affinity profiling via proximity ligation, sequencing); 10 mM Tris-HCl pH 7.5, 50 mM NaCl, 1 mM DTT, 4% glycerol, room temperature, 30 min; GST-TFs on glutathione beads, 16-mer random dsDNA library, 0.1% formaldehyde crosslink after washing; high values mean tight binding
What all share (details): protein: recombinant; tags: N-terminal GST; dsDNA, one strand shown

One experiment concerns the target T1, FLI1 (Homo sapiens, UniProt Q01543 1-452).
T1 sequence: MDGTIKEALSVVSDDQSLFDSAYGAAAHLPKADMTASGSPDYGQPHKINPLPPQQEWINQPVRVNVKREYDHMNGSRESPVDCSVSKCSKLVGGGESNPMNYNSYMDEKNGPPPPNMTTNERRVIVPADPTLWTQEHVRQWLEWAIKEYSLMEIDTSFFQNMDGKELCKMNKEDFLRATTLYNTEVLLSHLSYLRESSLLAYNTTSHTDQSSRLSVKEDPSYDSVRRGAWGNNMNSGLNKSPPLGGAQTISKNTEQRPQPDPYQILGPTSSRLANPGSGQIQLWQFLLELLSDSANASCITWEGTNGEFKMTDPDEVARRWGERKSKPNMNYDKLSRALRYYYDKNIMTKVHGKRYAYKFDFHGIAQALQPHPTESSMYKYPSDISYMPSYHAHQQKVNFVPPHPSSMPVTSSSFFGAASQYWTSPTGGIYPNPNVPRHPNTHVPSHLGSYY
The method, boiled down:
(§1)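 Pools of DNA-barcoded human transcription factors, expressed in yeast as GST fusions on glutathione beads and combined with a tag-only sample, were incubated with 200 nmole of a 16-mer random double-stranded DNA library. Incubation took 30 min at room temperature in Tris/NaCl/DTT/glycerol buffer and was followed by washing, 0.1% formaldehyde crosslinking, proximity ligation (BsaI/T4 ligase, 1 h, 37 °C), PCR amplification and sequencing on an Illumina NextSeq500. Binding signal is the ratio of a hexamer's read frequency for a factor to its frequency for the tag-only sample.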

In the next experiment the target is T2, ELK1 (Homo sapiens, UniProt P19419 1-428).
T2 sequence: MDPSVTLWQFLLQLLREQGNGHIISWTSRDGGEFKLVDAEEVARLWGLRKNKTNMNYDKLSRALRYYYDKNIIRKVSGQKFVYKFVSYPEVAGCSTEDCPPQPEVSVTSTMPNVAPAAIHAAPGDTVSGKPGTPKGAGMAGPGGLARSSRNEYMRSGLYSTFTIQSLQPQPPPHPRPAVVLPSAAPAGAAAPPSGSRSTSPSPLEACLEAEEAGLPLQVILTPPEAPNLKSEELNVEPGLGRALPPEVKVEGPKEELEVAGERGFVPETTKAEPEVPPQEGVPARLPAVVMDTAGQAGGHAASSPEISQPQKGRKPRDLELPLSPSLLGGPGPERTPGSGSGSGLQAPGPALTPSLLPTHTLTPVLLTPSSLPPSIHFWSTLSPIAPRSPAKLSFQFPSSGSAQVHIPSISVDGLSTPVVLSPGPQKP
The method, boiled down: as §1

Another experiment concerns the target T3, GABPA (Homo sapiens, UniProt Q06546 1-454).
T3 sequence: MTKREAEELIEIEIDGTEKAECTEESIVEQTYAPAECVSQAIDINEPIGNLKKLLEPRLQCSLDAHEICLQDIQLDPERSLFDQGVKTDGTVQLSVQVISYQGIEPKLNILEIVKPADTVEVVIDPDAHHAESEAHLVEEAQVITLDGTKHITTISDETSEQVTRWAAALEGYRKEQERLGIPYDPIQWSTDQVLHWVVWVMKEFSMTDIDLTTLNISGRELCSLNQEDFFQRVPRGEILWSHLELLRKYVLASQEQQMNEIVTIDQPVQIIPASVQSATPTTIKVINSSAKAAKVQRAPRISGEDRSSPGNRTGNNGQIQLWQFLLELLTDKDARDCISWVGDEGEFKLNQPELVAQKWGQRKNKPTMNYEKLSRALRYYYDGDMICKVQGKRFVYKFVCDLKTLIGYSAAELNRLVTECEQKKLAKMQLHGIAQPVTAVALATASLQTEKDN
The essentials: as §1

The next experiment concerns the target T4, ERG (Homo sapiens, UniProt P11308 1-479).
T4 sequence: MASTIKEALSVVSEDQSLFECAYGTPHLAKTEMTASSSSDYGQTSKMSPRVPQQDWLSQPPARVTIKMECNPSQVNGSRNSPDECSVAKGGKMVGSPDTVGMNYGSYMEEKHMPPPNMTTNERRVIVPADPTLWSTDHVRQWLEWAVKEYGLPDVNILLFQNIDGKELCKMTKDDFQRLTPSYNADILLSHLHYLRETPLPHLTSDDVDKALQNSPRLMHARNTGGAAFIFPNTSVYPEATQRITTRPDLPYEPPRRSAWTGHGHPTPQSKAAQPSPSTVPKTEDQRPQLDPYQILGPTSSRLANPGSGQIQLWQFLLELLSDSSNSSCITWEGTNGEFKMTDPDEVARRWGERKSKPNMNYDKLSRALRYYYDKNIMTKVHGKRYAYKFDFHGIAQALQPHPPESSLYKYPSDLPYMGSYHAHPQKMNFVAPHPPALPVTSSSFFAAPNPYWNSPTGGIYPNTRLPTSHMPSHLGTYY
The method, boiled down: as §1

For a further experiment, the target named is ELF1 (Homo sapiens, UniProt P32519 1-619). The method, boiled down:
as §1

In another experiment the target is T5, EHF (Homo sapiens, UniProt Q9NZC4 1-300).
T5 sequence: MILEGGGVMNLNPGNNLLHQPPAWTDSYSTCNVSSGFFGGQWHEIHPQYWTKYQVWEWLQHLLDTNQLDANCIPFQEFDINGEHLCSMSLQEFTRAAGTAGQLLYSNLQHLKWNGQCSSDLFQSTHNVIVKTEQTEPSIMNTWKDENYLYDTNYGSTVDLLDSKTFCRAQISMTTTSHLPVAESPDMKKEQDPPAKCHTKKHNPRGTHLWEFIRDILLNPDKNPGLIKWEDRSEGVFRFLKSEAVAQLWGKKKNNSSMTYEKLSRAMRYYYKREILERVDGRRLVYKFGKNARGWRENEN
The method, boiled down: as §1

In another experiment the target is SPI1 (Homo sapiens, UniProt P17947 1-270). The method, boiled down: as §1
The next experiment concerns the target SPIB (Homo sapiens, UniProt Q01892 1-262). The method, boiled down:
as §1

A further experiment addresses T6, ELK3 (Homo sapiens, UniProt P41970 1-407).
T6 sequence: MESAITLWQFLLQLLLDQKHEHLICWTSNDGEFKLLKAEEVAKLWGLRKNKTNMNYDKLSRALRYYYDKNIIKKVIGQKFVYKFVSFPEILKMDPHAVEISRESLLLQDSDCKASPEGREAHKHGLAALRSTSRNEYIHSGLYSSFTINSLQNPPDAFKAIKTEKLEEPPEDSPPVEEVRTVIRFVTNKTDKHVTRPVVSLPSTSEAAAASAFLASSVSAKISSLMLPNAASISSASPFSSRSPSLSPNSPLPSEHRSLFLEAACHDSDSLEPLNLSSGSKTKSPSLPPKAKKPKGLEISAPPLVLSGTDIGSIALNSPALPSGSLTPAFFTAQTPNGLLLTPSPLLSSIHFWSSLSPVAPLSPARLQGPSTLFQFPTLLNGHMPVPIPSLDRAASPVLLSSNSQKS
The essentials: as §1

Sequence of ELF1 (P32519 whole entry): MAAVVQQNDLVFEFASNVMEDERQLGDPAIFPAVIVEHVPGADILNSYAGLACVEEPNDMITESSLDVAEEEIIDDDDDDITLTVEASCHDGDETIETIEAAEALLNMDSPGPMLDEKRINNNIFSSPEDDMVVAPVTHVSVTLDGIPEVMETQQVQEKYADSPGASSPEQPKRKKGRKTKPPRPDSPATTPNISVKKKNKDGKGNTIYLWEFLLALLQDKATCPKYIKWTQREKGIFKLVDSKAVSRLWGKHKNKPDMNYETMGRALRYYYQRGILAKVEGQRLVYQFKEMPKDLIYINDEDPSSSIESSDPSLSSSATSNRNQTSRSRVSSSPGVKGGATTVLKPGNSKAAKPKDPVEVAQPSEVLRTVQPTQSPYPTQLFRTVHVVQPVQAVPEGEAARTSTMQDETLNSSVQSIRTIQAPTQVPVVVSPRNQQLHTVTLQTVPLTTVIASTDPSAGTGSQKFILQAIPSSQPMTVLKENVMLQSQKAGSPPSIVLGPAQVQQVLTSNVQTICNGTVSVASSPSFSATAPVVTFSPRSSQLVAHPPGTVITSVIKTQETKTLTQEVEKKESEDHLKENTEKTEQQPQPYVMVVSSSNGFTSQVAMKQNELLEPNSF
Sequence of SPIB (Q01892 whole entry): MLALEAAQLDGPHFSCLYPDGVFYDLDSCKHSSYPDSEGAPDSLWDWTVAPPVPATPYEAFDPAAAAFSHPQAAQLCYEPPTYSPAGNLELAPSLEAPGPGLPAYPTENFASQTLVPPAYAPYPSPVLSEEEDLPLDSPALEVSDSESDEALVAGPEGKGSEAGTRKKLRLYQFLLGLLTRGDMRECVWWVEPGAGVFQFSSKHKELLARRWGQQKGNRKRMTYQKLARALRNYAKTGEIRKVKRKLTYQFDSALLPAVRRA

Regarding GTCTTT, the binding signal with FLI1 is 1.28 fold enrichment (6-mer frequency, TF over GST control); with ELK1, 1.21 fold enrichment (6-mer frequency, TF over GST control); with GABPA, 1.35 fold enrichment (6-mer frequency, TF over GST control); with ERG, 1.15 fold enrichment (6-mer frequency, TF over GST control); in the experiment with ELF1, 1.26 fold enrichment (6-mer frequency, TF over GST control); with EHF, 1.2 fold enrichment (6-mer frequency, TF over GST control). Besides, the binding signal with SPI1 was 1.38 fold enrichment (6-mer frequency, TF over GST control); in the experiment with SPIB it was 1.23 fold enrichment (6-mer frequency, TF over GST control); with ELK3, 1.34 fold enrichment (6-mer frequency, TF over GST control).
In the case of TAAATG, the binding signal with FLI1 is 1.22 fold enrichment (6-mer frequency, TF over GST control); with ELK1, 1.21 fold enrichment (6-mer frequency, TF over GST control); with GABPA, 1.34 fold enrichment (6-mer frequency, TF over GST control); with ERG, 1.27 fold enrichment (6-mer frequency, TF over GST control); with ELF1, 1.34 fold enrichment (6-mer frequency, TF over GST control); with EHF, 1.27 fold enrichment (6-mer frequency, TF over GST control). Moreover, the binding signal in the experiment with SPI1 is 1.36 fold enrichment (6-mer frequency, TF over GST control); with SPIB, 1.35 fold enrichment (6-mer frequency, TF over GST control); with ELK3, 1.29 fold enrichment (6-mer frequency, TF over GST control).
For CCGAAC, the binding signal is 1.26 fold enrichment (6-mer frequency, TF over GST control) with FLI1; 1.21 fold enrichment (6-mer frequency, TF over GST control) with ELK1; 1.29 fold enrichment (6-mer frequency, TF over GST control) with GABPA; 1.21 fold enrichment (6-mer frequency, TF over GST control) in the experiment with ERG; 1.26 fold enrichment (6-mer frequency, TF over GST control) with ELF1; 1.32 fold enrichment (6-mer frequency, TF over GST control) with EHF. Also, the binding signal with SPI1 is 1.25 fold enrichment (6-mer frequency, TF over GST control); in the experiment with SPIB, 1.2 fold enrichment (6-mer frequency, TF over GST control); with ELK3, 1.33 fold enrichment (6-mer frequency, TF over GST control).
GTCTCG: the binding signal was 1.36 fold enrichment (6-mer frequency, TF over GST control) with FLI1; 1.37 fold enrichment (6-mer frequency, TF over GST control) in the experiment with ELK1; 1.3 fold enrichment (6-mer frequency, TF over GST control) with GABPA; 1.26 fold enrichment (6-mer frequency, TF over GST control) with ERG; 1.32 fold enrichment (6-mer frequency, TF over GST control) with ELF1; 1.28 fold enrichment (6-mer frequency, TF over GST control) with EHF. In addition, the binding signal is 1.33 fold enrichment (6-mer frequency, TF over GST control) in the experiment with SPI1; 1.43 fold enrichment (6-mer frequency, TF over GST control) in the experiment with SPIB; 1.37 fold enrichment (6-mer frequency, TF over GST control) in the experiment with ELK3.
As for TTTCGA, the binding signal is 1.36 fold enrichment (6-mer frequency, TF over GST control) in the experiment with FLI1; 1.45 fold enrichment (6-mer frequency, TF over GST control) with ELK1; 1.51 fold enrichment (6-mer frequency, TF over GST control) with GABPA; 1.37 fold enrichment (6-mer frequency, TF over GST control) with ERG; 1.56 fold enrichment (6-mer frequency, TF over GST control) in the experiment with ELF1; 1.49 fold enrichment (6-mer frequency, TF over GST control) in the experiment with EHF. In addition, the binding signal in the experiment with SPI1 is 1.35 fold enrichment (6-mer frequency, TF over GST control); with SPIB, 1.48 fold enrichment (6-mer frequency, TF over GST control); with ELK3, 1.52 fold enrichment (6-mer frequency, TF over GST control).
For AAAACG, the binding signal with FLI1 is 1.13 fold enrichment (6-mer frequency, TF over GST control); with ELK1 it was 1.19 fold enrichment (6-mer frequency, TF over GST control); with GABPA, 1.14 fold enrichment (6-mer frequency, TF over GST control); with ERG, 1.21 fold enrichment (6-mer frequency, TF over GST control); with ELF1, 1.16 fold enrichment (6-mer frequency, TF over GST control); with EHF, 1.17 fold enrichment (6-mer frequency, TF over GST control). The binding signal is 1.43 fold enrichment (6-mer frequency, TF over GST control) in the experiment with SPI1; 1.11 fold enrichment (6-mer frequency, TF over GST control) with SPIB; 1.14 fold enrichment (6-mer frequency, TF over GST control) with ELK3.
Turning to TCACGT, the binding signal in the experiment with FLI1 is 1.28 fold enrichment (6-mer frequency, TF over GST control); with ELK1, 1.3 fold enrichment (6-mer frequency, TF over GST control); with GABPA, 1.31 fold enrichment (6-mer frequency, TF over GST control); with ERG it was 1.29 fold enrichment (6-mer frequency, TF over GST control); in the experiment with ELF1 it was 1.17 fold enrichment (6-mer frequency, TF over GST control); in the experiment with EHF it was 1.14 fold enrichment (6-mer frequency, TF over GST control). The binding signal was 1.24 fold enrichment (6-mer frequency, TF over GST control) with SPI1; 1.18 fold enrichment (6-mer frequency, TF over GST control) with SPIB; 1.16 fold enrichment (6-mer frequency, TF over GST control) with ELK3.
Regarding TTCTTA, the binding signal in the experiment with FLI1 was 1.42 fold enrichment (6-mer frequency, TF over GST control); in the experiment with ELK1 it was 1.43 fold enrichment (6-mer frequency, TF over GST control); with GABPA, 1.37 fold enrichment (6-mer frequency, TF over GST control); with ERG, 1.4 fold enrichment (6-mer frequency, TF over GST control); in the experiment with ELF1, 1.37 fold enrichment (6-mer frequency, TF over GST control); in the experiment with EHF it was 1.28 fold enrichment (6-mer frequency, TF over GST control). Moreover, the binding signal with SPI1 was 1.34 fold enrichment (6-mer frequency, TF over GST control); with SPIB, 1.28 fold enrichment (6-mer frequency, TF over GST control); in the experiment with ELK3 it was 1.5 fold enrichment (6-mer frequency, TF over GST control).
